The values below come from ChEMBL document CHEMBL3988442, “University of Dundee, Small-Polar-MMV Screening Library” (2021).

The target in assay [1] is T1, Aspartate--tRNA(Asp/Asn) ligase (Mycobacterium tuberculosis (strain ATCC 25618 / H37Rv)) (UniProt P9WFW3). Also: in the data most compounds retested in dose-response had high values.
T1 sequence (whole entry): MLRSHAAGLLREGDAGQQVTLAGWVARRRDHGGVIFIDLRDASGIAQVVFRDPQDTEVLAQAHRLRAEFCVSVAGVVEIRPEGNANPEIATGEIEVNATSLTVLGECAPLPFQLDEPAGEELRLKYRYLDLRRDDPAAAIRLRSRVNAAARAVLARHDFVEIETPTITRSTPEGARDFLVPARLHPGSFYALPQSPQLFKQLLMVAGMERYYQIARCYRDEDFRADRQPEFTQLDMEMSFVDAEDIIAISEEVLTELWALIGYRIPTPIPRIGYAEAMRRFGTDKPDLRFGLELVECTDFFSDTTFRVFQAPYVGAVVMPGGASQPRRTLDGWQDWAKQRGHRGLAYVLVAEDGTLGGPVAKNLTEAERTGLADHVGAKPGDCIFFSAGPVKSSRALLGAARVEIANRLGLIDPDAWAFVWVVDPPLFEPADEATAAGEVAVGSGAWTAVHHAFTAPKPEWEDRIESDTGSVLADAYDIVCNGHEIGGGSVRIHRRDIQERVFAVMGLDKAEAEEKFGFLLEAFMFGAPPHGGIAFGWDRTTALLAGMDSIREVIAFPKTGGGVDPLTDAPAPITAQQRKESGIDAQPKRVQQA
Kind of assay: Assay for Asp RNA synthetase-1 from Mycobacterium tuberculosis. It is filed as functional. The arrangement: scale not given: direction of the effect not stated beside the values. The note with it: 30 µM.

Assay [2] addresses Shiga toxin 2 (Escherichia coli O157:H7) (UniProt P09385+P09386). In words: E. coli 0.157:H7 Shiga Toxin SOP - stx2 screening assay. It is filed as functional. The arrangement: scale not given: direction of the effect not stated beside the values. To be noted: 30 µM.

On to `COCCNc1nc2c(c(NCc3ccncc3)n1)CCNCC2`, for which the figures for the Percent Effect in assay [1] and in assay [2] were 2.58% and -12.3%, respectively.
As to `CN(C)C(=O)N1CCN(Cc2cnn(C)c2)CC2(CNC(=O)C2)C1` (centres undefined), the Percent Effect is 2.15% in assay [1] and -5.82% in assay [2].
`FC1(F)CCN(Cc2ccncc2)CC12CCN(Cc1ccccn1)C2` (centres undefined): the Percent Effect is 4.66% in assay [1] and -2.47% in assay [2].
`Cc1cc(NC(=O)NCC(C)N2CCc3ccccc32)no1` (centres undefined): the figures for the Percent Effect in assay [1] and in assay [2] were 2.59% and -1.83%, respectively.
For `COc1cccc(-c2nc(C)c(C(=O)NC(CO)CCSC)s2)c1` (centres undefined), in that order: -3.69% and -34.8%.
For the compound `Cc1nc(O)c2nnn(C[C@H]3CCCN3C(=O)CCC3CCCC3)c2n1`, the Percent Effect in assay [1] was 2.01%; in assay [2] it was 13%.
For `CCn1cc(NC(=O)CCc2ccc3c(c2)OCCCO3)cn1`, the Percent Effect in assay [1] is -3.45%; in assay [2], -47.1%.
Consider `CCn1cc2c(n1)CN(Cc1ccoc1)CC2COCC1CC1` (centres undefined), for which the Percent Effect in assay [1] was -4.69%; in assay [2], 13.8%.
`COCCN1CCC2(CCCN(C(=O)c3cnoc3C)C2)C1=O` (centres undefined): the Percent Effect in assay [1] is 0.137%; in assay [2], -23%.
The like results for `CC(=O)N1CC(=O)N(c2ccccc2)CC12CCN(Cc1cccs1)C2` (centres undefined) were, in that order, 2.3% and -33.9%.
For the compound `O=C(c1cc(Cl)c2c(c1)OCO2)N1CCN(c2nccs2)CC1`, the Percent Effect in assay [1] was -0.23%; in assay [2], -4.3%.
Take `CN1CCCN(c2nccc(-c3c[nH]nc3C3CCCCC3)n2)CC1`: the Percent Effect is 14.1% in assay [1] and -32.4% in assay [2].
With `CCOc1nnc(CNC2CCCN(c3ccc(C)nn3)C2)s1` (centres undefined), the figures for the Percent Effect in assay [1] and in assay [2] were 9.48% and 19.6%, respectively.
The like results for `CCn1c(N)nc2cc(C(=O)NCCc3ccccc3C)cnc21` were, in that order, 7.33% and -69.2%.
For the compound `Cc1ccc(CC(=O)N2CC[C@@H]3CN(CCN(C)C)CCO[C@@H]3C2)cc1`, the Percent Effect in assay [1] was 6.89%; in assay [2] it was -3.9%.
Turning to `CS(=O)(=O)NCCCN1CCCC1c1ccccc1` (centres undefined), the Percent Effect in assay [1] was determined as 2.4%; in assay [2], 10%.
The like results for `O=C(Nc1nncs1)NC1CCOc2ccccc21` (centres undefined) were, in that order, 5.22% and -45.8%.
For `CCN(C(=O)c1ccc(-n2ncc(C#N)c2N)cc1)C1CCCC1`, in that order: 6.53% and 6.02%.
As for `Cc1[nH]ncc1CCCNC(=O)Nc1ccc(C#N)cc1`, the Percent Effect in assay [1] was 0.993%; in assay [2] it was -61.3%.
The like results for `CCc1nnc(CN2CCN(C(=O)c3ccccn3)CC2)o1` were, in that order, -0.577% and 21.4%.
The like results for `CN(C)S(=O)(=O)N1CCCC1CC(=O)c1cccs1` (centres undefined) were, in that order, 2.35% and -10.2%.
The like results for `COCCn1ccnc1C1CCCN(C(=O)CSCC2CC2)C1` (centres undefined) were, in that order, -2.09% and 12.8%.
Turning to `c1ccc(OCc2nnc3n2CCN(CC2CCOCC2)C3)nc1`, the Percent Effect in assay [1] stood at 10.1%; in assay [2] it was 7.95%.
As for `CN(C)C(=O)N1CCOCC2(CCN(c3ncccn3)C2)C1` (centres undefined), the Percent Effect in assay [1] was 0.466%; in assay [2] it was 10%.
For `CC(=O)N1CCc2c(nc(-c3ccccn3)nc2N(C)CC(O)CO)C1` (centres undefined), in that order: -6.34% and 26.6%.
For `CCCN(C)C(=O)c1ccc2c(c1)[nH]c(=O)n2CCOCC`, in that order: -2.29% and -18.9%.
On to `Cc1ccc(NC(=O)C2CSCN2C(=O)c2cnccn2)c(C)c1` (centres undefined), for which the Percent Effect in assay [1] was 1.01%; in assay [2], -39.3%.
The like results for `COCC(=O)N1CC[C@H]2C[C@@H](c3nnc(C4CC4)o3)O[C@@H]2C1` were, in that order, -1.34% and -18.9%.
Take `CNc1cncc(C2CCCN2Cc2c[nH]cn2)n1` (centres undefined): the results for the Percent Effect in assay [1] and in assay [2] were 7.49% and 7.95%, respectively.
Regarding `N#CCCN(C(=O)CN1CCCC1C1CCCCC1)c1ccccc1` (centres undefined), the values for the Percent Effect in assay [1] and in assay [2] were 8.01% and -20.8%, respectively.
In the case of `O=C(Nc1cnccn1)[C@H]1COC[C@H]2CN(C3CCCC3)C[C@H]21`, the Percent Effect in assay [1] is -3.53%; in assay [2] it was 8.55%.
The like results for `Cc1cc(C(=O)NCC2COCc3c(C)nnn3C2)no1` (centres undefined) were, in that order, 2.38% and -17.1%.
The like results for `Cn1cc(C2CCCN2Cc2csc(-c3ccsc3)n2)cn1` (centres undefined) were, in that order, 7.77% and -5.27%.
For the compound `O=C(c1cnccn1)N1CCOCC2(CCN(C3CCOCC3)C2)C1` (centres undefined), the Percent Effect was 3.28% in assay [1] and -36.9% in assay [2].
The like results for `O=C(NCC1CCSCC1)N(CCCO)C1CCc2ccccc21` (centres undefined) were, in that order, 6.01% and -37.4%.
For `CC(C(=O)N1CCCC1)N1CCC(c2nccn2CC2CCC2)CC1` (centres undefined), in that order: -1.49% and -1.48%.
Take `Cc1cc(C)n(CC2CCCN2Cc2c(C)noc2C)n1` (centres undefined): the Percent Effect in assay [1] was -2.12%; in assay [2], -12.7%.
The like results for `CC(=O)N1CCC(C(=O)NCCN2CCC(C)CC2)CC1` were, in that order, 0.167% and 0.682%.
The like results for `N#Cc1ccccc1CN1C[C@@H]2CC[C@H](C1)N(Cc1cscn1)C2=O` were, in that order, -3.02% and 3.66%.
The like results for `COc1cccc(OCCNC(=O)CN2CCN(C)CC2C)c1` (centres undefined) were, in that order, -3.03% and -14.9%.
As to `COCc1cc(NCc2cc(F)ccc2F)n2nccc2n1`, the Percent Effect in assay [1] is 7.1%; in assay [2] it was -13.4%.
The like results for `Cc1ccc(C(=O)NC(C)CN2CCCC2=O)c(=O)[nH]1` (centres undefined) were, in that order, -2.42% and -3.66%.
On to `Cc1nc(C(C)(C)NC(=O)Nc2cccc(C#N)c2)no1`, for which the results for the Percent Effect in assay [1] and in assay [2] were -0.287% and -19.6%, respectively.
The like results for `COc1cc(CNC(=O)c2c(C)noc2C(C)C)ccn1` were, in that order, -1.27% and -44%.
`CC(C)c1nc(C2CCCN(C(=O)CCn3ccnc3)C2)no1` (centres undefined): the Percent Effect in assay [1] was found to be 5.96%; in assay [2], 3.56%.
Take `c1cnc(-c2nc(CNCCn3cccn3)cs2)nc1`: the Percent Effect is -1.5% in assay [1] and 5.58% in assay [2].
For `O=C(NCc1ccco1)[C@H]1C[C@H]2OCC[C@H]2N(C(=O)c2ccco2)C1`, in that order: 3.58% and 6.55%.
As for `Cc1nn(CC(C)C)c(N(C)C)c1CNCc1cc2ccccc2[nH]1`, the Percent Effect is -2.12% in assay [1] and 31.1% in assay [2].
For `CN(C)c1ccc(C(=O)N2CCN(C(=O)N3CCCCC3)CC2)nn1`, in that order: -3.34% and -35%.
With `CN(C(=O)c1ccccn1)c1nc2c(s1)CCc1c-2cnn1C`, the Percent Effect is 50% in assay [1] and -76.1% in assay [2].
For `CNC(=O)[C@@]12CCCN(c3ncccn3)[C@@H]1CN(C(=O)NC(C)C)C2`, the Percent Effect was 1.62% in assay [1] and -25.1% in assay [2].
For `Cc1ccccc1C(=O)NCc1ccc(N2CCNC(=O)C2)cc1`, in that order: 0.212% and -90.8%.
